Reference: PubChem BioAssay AID1159580 (chemical genetic matrix, 2015)
“And” between values parts separate entries of the source, which are not always exact repeats. Equal values may be shown once. Out of some 5,500 compounds screened, about 2,000 (36%) were called active. About 18% were inconclusive and are not listed. No stated cut-off is given here; in the data, active means normalized growth mostly below about 0.91 (no sharp cut-off); inconclusive means no clear call, values can overlap the other calls; inactive means mostly above about 0.92. The list shows a part of the results.

Experiment: chemical genetic growth profiling, strain panel (AID 1159580);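 further: tested at 20 µM; growth read once vehicle control cultures reached saturation at 30 °C; 1 = growth at the plate median or of vehicle wells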
Conditions: S. cerevisiae deletion strains, growth OD

Measured: normalized growth

OC[C@@H](O)[C@@H](O[C@@H]1O[C@H](CO)[C@@H](O)[C@H](O)[C@H]1O)[C@H](O)[C@@H](O)CO
inactive: locus YAL013W, strain DEP1, stronger effect = lower value 1.01 | locus YAL021C, strain ccr4, stronger effect = lower value 0.998 | locus YAL026C, strain drs2, stronger effect = lower value 0.982 | locus YAL030W, strain snc1, stronger effect = lower value 0.993 | locus YBL061C, strain skt5, stronger effect = lower value 1.01 | locus YBR009C, strain hhf1, stronger effect = lower value 1 | locus YBR021W, strain FUR4, stronger effect = lower value 1.03 | locus YBR023C, strain chs3, stronger effect = lower value 1 | locus YBR171W, strain sec66, stronger effect = lower value 0.989 | locus YBR229C, strain ROT2, stronger effect = lower value 1.01 | locus YBR231C, strain swc5, stronger effect = lower value 0.996 | locus YBR279W, strain paf1, stronger effect = lower value 0.979 | locus YCL011C, strain gbp2, stronger effect = lower value 0.989 | locus YCL016C, strain dcc1, stronger effect = lower value 1.01 | locus YCL029C, strain bik1, stronger effect = lower value 1.02 | locus YCL061C, strain MRC1, stronger effect = lower value 1 | locus YCL069W, strain vba3, stronger effect = lower value 0.972 | locus YCR088W, strain abp1, stronger effect = lower value 0.989 | locus YDL005C, strain med2, stronger effect = lower value 0.985 | locus YDL035C, strain GPR1, stronger effect = lower value 1.03 | locus YDL040C, strain nat1, stronger effect = lower value 0.989 | locus YDL074C, strain BRE1, stronger effect = lower value 1.01 | locus YDL101C, strain DUN1, stronger effect = lower value 1.01 | locus YDL134C, strain PPH21, stronger effect = lower value 1.01 | locus YDL185W, strain tfp1, stronger effect = lower value 1.01 | locus YDL192W, strain arf1, stronger effect = lower value 1.01 | locus YDR001C, strain nth1, stronger effect = lower value 0.996 | locus YDR069C, strain doa4, stronger effect = lower value 0.981 | locus YDR101C, strain arx1, stronger effect = lower value 1 | locus YDR137W, strain rgp1, stronger effect = lower value 1 | locus YDR150W, strain NUM1, stronger effect = lower value 0.998 | locus YDR159W, strain sac3, stronger effect = lower value 0.986 | locus YDR162C, strain NBP2, stronger effect = lower value 0.979 | locus YDR195W, strain ref2 0.958 | locus YDR297W, strain sur2, stronger effect = lower value 0.992 | locus YDR318W, strain mcm21, stronger effect = lower value 1.04 | locus YDR334W, strain swr1, stronger effect = lower value 0.984 | locus YDR335W, strain msn5, stronger effect = lower value 0.992 | locus YDR388W, stronger effect = lower value 1.01 | locus YDR392W, strain spt3, stronger effect = lower value 0.951 | locus YDR502C, strain sam2, stronger effect = lower value 0.994 | locus YEL003W, strain gim4, stronger effect = lower value 0.989 | locus YEL037C, strain rad23, stronger effect = lower value 0.966 | locus YEL061C, strain CIN8 (second series), stronger effect = lower value 0.977 | locus YEL061C, strain CIN8, stronger effect = lower value 1 | locus YER015W, strain faa2, stronger effect = lower value 1 | locus YER016W, strain bim1, stronger effect = lower value 0.996 | locus YER110C, stronger effect = lower value 1.02 | locus YER111C, strain swi4, stronger effect = lower value 0.972 | locus YER155C, strain BEM2 (second series), stronger effect = lower value 1.02 | locus YER155C, strain BEM2, stronger effect = lower value 0.987 | locus YER167W, strain BCK2, stronger effect = lower value 1.06 | locus YFR010W, strain ubp6, stronger effect = lower value 0.969 | locus YGL078C, strain dbp3, stronger effect = lower value 0.987 | locus YGL086W, strain mad1, stronger effect = lower value 1.03 | locus YGL167C, strain pmr1, stronger effect = lower value 1.01 | locus YGL173C, strain kem1, stronger effect = lower value 1 | locus YGL227W, strain vid30, stronger effect = lower value 0.99 | locus YGL240W, strain doc1, stronger effect = lower value 0.99 | locus YGL248W, strain PDE1, stronger effect = lower value 1.01 | locus YGL253W, strain hxk2, stronger effect = lower value 0.999 | locus YGR078C, strain PAC10, stronger effect = lower value 1.02 | locus YGR135W, strain pre9, stronger effect = lower value 1.03 | locus YGR229C, strain SMI1, stronger effect = lower value 1.02 | locus YGR252W, strain gcn5, stronger effect = lower value 1.07 | locus YHR013C, strain ard1, stronger effect = lower value 0.989 | locus YHR027C, strain rpn1, stronger effect = lower value 1 | locus YHR030C, strain SLT2, stronger effect = lower value 1 and 0.993 | locus YHR079C, strain IRE1 (second series), stronger effect = lower value 1.01 | locus YHR079C, strain IRE1, stronger effect = lower value 1.02 | locus YHR094C, strain hxt1, stronger effect = lower value 1.01 | locus YHR129C, strain ARP1, stronger effect = lower value 1.01 | locus YHR142W, strain chs7, stronger effect = lower value 0.998 | locus YHR200W, strain rpn10, stronger effect = lower value 1.02 | locus YIL066C, strain RNR3, stronger effect = lower value 1.01 | locus YIL073C, strain SPO22, stronger effect = lower value 1.1 | locus YIL125W, strain kgd1, stronger effect = lower value 1.01 | locus YIR030C, strain dcg1, stronger effect = lower value 1.01 | locus YJL092W, strain hpr5, stronger effect = lower value 0.991 | locus YJL095W, strain BCK1 (second series), stronger effect = lower value 1 | locus YJL095W, strain BCK1, stronger effect = lower value 1.02 and 0.987 | locus YJL115W, strain asf1, stronger effect = lower value 0.98 | locus YJL129C, strain trk1, stronger effect = lower value 1.01 | locus YJL134W, strain LCB3, stronger effect = lower value 1.01 | locus YJL154C, strain vps35, stronger effect = lower value 0.984 | locus YJL164C, strain tpk1, stronger effect = lower value 1 | locus YJL166W, strain qcr8, stronger effect = lower value 0.998 | locus YJL168C, strain set2, stronger effect = lower value 1.01 | locus YJL187C, strain SWE1 (second series), stronger effect = lower value 1.01 | locus YJL187C, strain SWE1, stronger effect = lower value 0.992 | locus YJR043C, strain POL32, stronger effect = lower value 1.07 | locus YJR066W, strain TOR1, stronger effect = lower value 0.95
